ChEMBL document CHEMBL1961873, “Compounds: GSK PKIS; Assays: Nanosyn kinase panel” (2012)

What follows are compounds tested against Fibroblast growth factor receptor 2 (Homo sapiens) (UniProt P21802). Settings: at 0.1 µM.
Sequence of Fibroblast growth factor receptor 2 (Homo sapiens) (P21802 22-821 limits assumed): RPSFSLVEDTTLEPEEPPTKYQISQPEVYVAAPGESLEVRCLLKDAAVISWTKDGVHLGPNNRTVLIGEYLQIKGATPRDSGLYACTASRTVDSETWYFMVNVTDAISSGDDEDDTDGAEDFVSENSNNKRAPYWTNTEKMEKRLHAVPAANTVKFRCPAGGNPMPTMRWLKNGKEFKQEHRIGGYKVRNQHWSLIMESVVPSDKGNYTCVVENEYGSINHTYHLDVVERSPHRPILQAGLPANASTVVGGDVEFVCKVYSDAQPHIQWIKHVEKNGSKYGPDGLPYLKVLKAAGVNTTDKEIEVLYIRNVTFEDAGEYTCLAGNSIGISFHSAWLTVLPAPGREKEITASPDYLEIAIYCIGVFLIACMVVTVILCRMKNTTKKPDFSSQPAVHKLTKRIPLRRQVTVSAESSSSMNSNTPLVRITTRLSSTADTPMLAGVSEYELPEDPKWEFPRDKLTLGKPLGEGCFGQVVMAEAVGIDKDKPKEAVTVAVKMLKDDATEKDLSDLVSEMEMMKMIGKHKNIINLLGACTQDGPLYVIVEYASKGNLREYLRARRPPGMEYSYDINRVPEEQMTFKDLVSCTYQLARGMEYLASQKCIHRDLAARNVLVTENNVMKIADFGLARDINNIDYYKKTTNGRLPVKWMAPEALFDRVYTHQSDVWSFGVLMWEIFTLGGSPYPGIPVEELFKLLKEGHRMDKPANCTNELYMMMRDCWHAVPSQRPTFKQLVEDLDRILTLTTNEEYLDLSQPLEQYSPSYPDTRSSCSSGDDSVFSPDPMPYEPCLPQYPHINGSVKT

Compound	inhibition
COc1cccc(-n2ncc3c(N/N=C/c4ccc(C(=O)NCCN(C)C)cc4)ncnc32)c1	5.08%
O=C(O[C@H]1CN[C@H](C#Cc2cc3ncnc(Nc4ccc5c(cnn5Cc5ccccc5)c4)c3s2)C1)N1CCOCC1	-0.61%
COc1cc(N2CCN(C(C)C)CC2)ccc1Nc1nc(Nc2cccc(F)c2C(=O)O)c2cc[nH]c2n1	7.3%
COC(=O)Nc1nc2ccc(Oc3ccc(NC(=O)Nc4cc(C(F)(F)F)ccc4F)cc3)cc2s1	2.26%
CCS(=O)(=O)c1ccc(OC)c(Nc2ncc(-c3cccc(C(C)=O)c3)o2)c1	17.2%
CN(C)CCNC(=O)Nc1ccc(N(C)c2ccnc(Nc3ccc(CS(C)(=O)=O)cc3)n2)cc1	5.38%
CC1(C)CC(n2cnc(-c3ccc(F)cc3)c2-c2ccnc(N)n2)CC(C)(C)N1	-0.84%
CCS(=O)(=O)c1ccc(OC)c(Nc2ncc(-c3cccc(F)c3)o2)c1	40.5%
Fc1cccc(COc2ccc(Nc3ncncc3C#Cc3ccccc3)cc2Cl)c1	4.03%
COc1ccccc1-c1cc(/C=C2\C(=O)Nc3ncc(Br)cc32)cc(Br)c1O	6.66%
OCCCNc1nccc(-c2c(-c3ccc(F)cc3)nn3cc(C(F)(F)F)ccc23)n1	0.64%
NS(=O)(=O)c1ccc(N/N=C2\C(=O)Nc3cccc(CCc4ccncc4)c32)cc1	7.6%
O=C1Nc2ccccc2/C1=C1\CCc2cc(O)ccc21	9.87%
COc1cccc(Nc2nccc(-c3cnn4ncccc34)n2)c1	1.68%
CS(=O)(=O)Nc1ccc(-c2cc(-c3ccccc3)cc(C(N)=O)c2N)cc1	1.73%
O=C(Nc1n[nH]c2nnc(-c3cccnc3)cc12)C1CC1	-0.85%

Compound	inhibition
CN1CCC(n2cnc(-c3ccc(F)cc3)c2-c2ccnc(NCCO)n2)CC1	3.73%
COc1cc2c(cc1Nc1nc(Nc3cccc(F)c3C(N)=O)c3cc[nH]c3n1)N(C(=O)CN1CCN(C(C)C)CC1)CC2	5.89%
COc1ccc2ncn(-c3cc(O[C@H](C)c4ccccc4C(F)(F)F)c(C(N)=O)s3)c2c1	-2.58%
O=C(O[C@H]1CN[C@H](C#Cc2cc3ncnc(Nc4ccc5c(ccn5Cc5cc(F)ccc5F)c4)c3s2)C1)N1CCOCC1	3.95%
c1ccc(-c2n[nH]cc2-c2ccnc(-c3ccc(OCCn4ccnc4)cc3)c2)nc1	0.47%
CCn1c(-c2nonc2N)nc2cncc(C(=O)NCCNC)c21	3.81%
COc1cc(N2CCN(C(C)C)CC2)ccc1Nc1nc(Nc2cccc3ncccc23)c2cc[nH]c2n1	-2.09%
Cc1cc(O)cc(C)c1/C=C/c1cncc(C(N)=O)c1	2.08%
FC(F)(F)CNc1nccc(-c2cnn3ncccc23)n1	4.25%
COc1ccc(-c2nn3ncccc3c2-c2ccnc(Nc3ccc(F)c(F)c3)n2)cc1	5.14%
COc1ccc(Nc2ncc(-c3ccccc3)o2)cc1OC	1.29%
CS(=O)(=O)CCNCc1ccc(-c2ccc3ncnc(Nc4ccc(OCc5cccc(C(F)(F)F)c5)cc4)c3c2)o1	6.07%
CNC(=O)c1ncccc1Nc1nc(Nc2cc3c(cc2OC)CCCN3C(=O)CN(C)C)nc2[nH]ccc12	6.69%
CS(=O)(=O)Nc1ccc(-c2ccc3c(NC(=O)C4CC4)n[nH]c3c2)cc1	3.37%
CN(c1ccc(NC(=O)NCCN2CCOCC2)cc1)c1ccnc(Nc2ccc(CS(C)(=O)=O)cc2)n1	7.93%

These compounds were tested against Fibroblast growth factor receptor 2 (Homo sapiens) (UniProt P21802). Settings: at 1 µM.

Compound	inhibition
COc1cccc(-n2ncc3c(N/N=C/c4ccc(C(=O)NCCN(C)C)cc4)ncnc32)c1	10.7%
O=C(O[C@H]1CN[C@H](C#Cc2cc3ncnc(Nc4ccc5c(cnn5Cc5ccccc5)c4)c3s2)C1)N1CCOCC1	-0.52%
COc1cc(N2CCN(C(C)C)CC2)ccc1Nc1nc(Nc2cccc(F)c2C(=O)O)c2cc[nH]c2n1	9.34%
COC(=O)Nc1nc2ccc(Oc3ccc(NC(=O)Nc4cc(C(F)(F)F)ccc4F)cc3)cc2s1	29.7%
CCS(=O)(=O)c1ccc(OC)c(Nc2ncc(-c3cccc(C(C)=O)c3)o2)c1	52.6%
CN(C)CCNC(=O)Nc1ccc(N(C)c2ccnc(Nc3ccc(CS(C)(=O)=O)cc3)n2)cc1	8.82%
CC1(C)CC(n2cnc(-c3ccc(F)cc3)c2-c2ccnc(N)n2)CC(C)(C)N1	-0.31%
CCS(=O)(=O)c1ccc(OC)c(Nc2ncc(-c3cccc(F)c3)o2)c1	69.8%
Fc1cccc(COc2ccc(Nc3ncncc3C#Cc3ccccc3)cc2Cl)c1	5.85%
COc1ccccc1-c1cc(/C=C2\C(=O)Nc3ncc(Br)cc32)cc(Br)c1O	18%
OCCCNc1nccc(-c2c(-c3ccc(F)cc3)nn3cc(C(F)(F)F)ccc23)n1	3.29%
NS(=O)(=O)c1ccc(N/N=C2\C(=O)Nc3cccc(CCc4ccncc4)c32)cc1	18.2%
O=C1Nc2ccccc2/C1=C1\CCc2cc(O)ccc21	31.3%
COc1cccc(Nc2nccc(-c3cnn4ncccc34)n2)c1	16.6%
CS(=O)(=O)Nc1ccc(-c2cc(-c3ccccc3)cc(C(N)=O)c2N)cc1	4.95%
O=C(Nc1n[nH]c2nnc(-c3cccnc3)cc12)C1CC1	-0.69%

Compound	inhibition
CN1CCC(n2cnc(-c3ccc(F)cc3)c2-c2ccnc(NCCO)n2)CC1	6.49%
COc1cc2c(cc1Nc1nc(Nc3cccc(F)c3C(N)=O)c3cc[nH]c3n1)N(C(=O)CN1CCN(C(C)C)CC1)CC2	0.93%
COc1ccc2ncn(-c3cc(O[C@H](C)c4ccccc4C(F)(F)F)c(C(N)=O)s3)c2c1	5.48%
O=C(O[C@H]1CN[C@H](C#Cc2cc3ncnc(Nc4ccc5c(ccn5Cc5cc(F)ccc5F)c4)c3s2)C1)N1CCOCC1	4.22%
c1ccc(-c2n[nH]cc2-c2ccnc(-c3ccc(OCCn4ccnc4)cc3)c2)nc1	2.51%
CCn1c(-c2nonc2N)nc2cncc(C(=O)NCCNC)c21	5.33%
COc1cc(N2CCN(C(C)C)CC2)ccc1Nc1nc(Nc2cccc3ncccc23)c2cc[nH]c2n1	1.97%
Cc1cc(O)cc(C)c1/C=C/c1cncc(C(N)=O)c1	7.34%
FC(F)(F)CNc1nccc(-c2cnn3ncccc23)n1	3.09%
COc1ccc(-c2nn3ncccc3c2-c2ccnc(Nc3ccc(F)c(F)c3)n2)cc1	7.4%
COc1ccc(Nc2ncc(-c3ccccc3)o2)cc1OC	19.4%
CS(=O)(=O)CCNCc1ccc(-c2ccc3ncnc(Nc4ccc(OCc5cccc(C(F)(F)F)c5)cc4)c3c2)o1	14.2%
CNC(=O)c1ncccc1Nc1nc(Nc2cc3c(cc2OC)CCCN3C(=O)CN(C)C)nc2[nH]ccc12	6.99%
CS(=O)(=O)Nc1ccc(-c2ccc3c(NC(=O)C4CC4)n[nH]c3c2)cc1	8.17%
CN(c1ccc(NC(=O)NCCN2CCOCC2)cc1)c1ccnc(Nc2ccc(CS(C)(=O)=O)cc2)n1	14.8%
